Results from PubChem BioAssay AID504444 (National Center for Advancing Translational Sciences (NCATS), 2011).
Screen size: about 360,000 compounds; about 7,500 (2.1%) were called active. Roughly 20% stayed inconclusive and do not appear here. Calls follow the shape of the dose curve; as a rule, active = well fitted inhibition curve with a large enough effect; inconclusive = small, poorly fitted or top-dose-only effect, or effect the other way; inactive = flat fitted curve, though single readings scatter. What follows is part of a selection rich in actives, with near analogues and random picks from the rest.

Assay: Nrf2 qHTS screen for inhibitors; also: nearly all actives have a fitted effect of over 60% in size
Conditions: A549 ARE-Fluc reporter, luciferase luminescence, 18-24 h; series mostly up to 46 µM; activity change, negative = inhibition: at the top concentration
Procedure, shortened: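 In this cell-based qHTS, ARE-driven firefly luciferase in A549 cells reports Nrf2 activity; the luminescent signal after BugLite lysis is the measured value, with a prior CellTiter-Fluor read for cell health.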
% is scaled to controls: 0 for no effect and ±100 for the full control effect; potency is read from the fitted curve at half-maximal effect.

SMILES	activity change, negative = inhibition	Potency
COc1ccc(C(CNC(=O)c2cccc(NS(=O)(=O)c3ccc(C)c(F)c3)c2)N2CCCC2)cc1 (configuration not stated)	-7.76% (inactive)	–
C=CC[C@H](CC(=O)OC(C)(C)C)C(=O)OC[C@H]1CCCN1C(=O)[C@H](CC=C)CC(=O)N(CCO)Cc1ccccc1	6.87% (inactive)	–
N#CCCN(C(=O)COC(=O)c1ccc2c(c1)OCCO2)c1ccccc1	5.07% (inactive)	–
COC1C(CO)OC(n2cnc3c(=S)nc(N)[nH]c32)C1O (configuration not stated)	-1.21% (inactive)	–
CC(C)n1ncc2c(C(=O)NCc3ccccc3CN(C)C)cc(C3CC3)nc21	-4.86% (inactive)	–
CCCN(CCC)CCCNC(=O)Cn1ncc2c3ccccc3n(Cc3ccccc3)c2c1=O	13.4% (inactive)	–
CCn1cc(C(=O)NCc2ccc(C)cc2)c(=O)c2cc(S(=O)(=O)N3CCc4ccccc4C3)ccc21	5.14% (inactive)	–
OCCCNc1nccc(-c2cc(Nc3cccc(Cl)c3)ncn2)n1	–	2.06 µM (active)
Cc1cc(C)cc(NC(=O)CSc2nc3nccnc3c(=O)n2CCc2c[nH]c3ccccc23)c1	-0.502% (inactive)	–
CC(=O)OCC(=O)C1(O)CCC2C3CC(C)C4=CC(=O)CCC4(C)C3C(O)CC21C (configuration not stated)	–	0.082 µM (active)
Cc1ccc(CNC(=O)C2CCCN(S(C)(=O)=O)C2)cc1 (configuration not stated)	1.71% (inactive)	–
Cc1cccc(NS(=O)(=O)c2ccc(C)c(C(=O)NCC(c3ccccc3)N(C)C)c2)c1 (configuration not stated)	-21.8% (inactive)	–
COc1ccc(NC(=O)CNC(=O)Cc2ccccc2)cc1OC	-12.4% (inactive)	–
COc1cccc(CNS(=O)(=O)c2ccc3c(c2)CC(C)N3C(=O)C2CCC2)c1 (configuration not stated)	–	11.6 µM (active)
Cc1ccc(-c2cc(C(=O)Oc3ccccc3Cl)no2)cc1C	12.8% (inactive)	–
COc1ccc(CCNC(=O)CSc2nnc3ccc(-c4ccncc4)nn23)cc1	-30% (inactive)	–
COc1ccc(-n2nnnc2SCC(=O)c2ccc(OC)c(OC)c2)cc1	–	16.4 µM (active)
COc1ccc(CC(=O)Nc2nc(-c3ccc(F)c(F)c3)cs2)cc1OC	–	1.84 µM (active)
CCc1c(SCCC(=O)O)nc2ccccc2c1C	-7.59% (inactive)	–
O=C(NCc1ccccc1CN1CCCC1)C1CCN(S(=O)(=O)c2ccc(Cl)cc2)CC1	13.4% (inactive)	–
O=C(c1cc(COc2ccc(F)c(F)c2)on1)N1CCOCC1	0% (inactive)	–

SMILES	activity change, negative = inhibition	Potency
CC(C)(C)C(=O)Nc1ccc(C(=O)N/N=C/c2ccccc2OC(=O)c2ccc(Cl)cc2Cl)cc1	–	13 µM (active)
Cc1ccc(-c2cn3c(n2)sc2cc(C(=O)NCCCc4ccccc4)ccc23)cc1	13.8% (inactive)	–
Cc1ccc(CN(C(=O)COc2ccc(Cl)cc2C)C2CCS(=O)(=O)C2)o1 (configuration not stated)	10.4% (inactive)	–
COc1ccc(N2CCN(C3=NS(=O)(=O)C(c4cccc(Br)c4)=C3C)CC2)cc1	2.1% (inactive)	–
COc1cccc(/C=N/NC(=O)c2[nH]nc3c2CCc2ccccc2-3)c1O	-21.6% (inactive)	–
COc1ccc(CNC(=O)COC(=O)c2ccc(C)c(S(=O)(=O)N3CCOCC3)c2)cc1OC	-8.32% (inactive)	–
C[C@]12CCC(=O)C=C1C=CC1C2CC[C@@]2(C)C1CC[C@@]21CCC(=O)O1 (some centres not stated)	-16.2% (inactive)	–
CC(=NNC(=O)c1ccncc1)c1ccc(Cl)c(Cl)c1	-1.76% (inactive)	–
O=C(CSc1nnc(CN2CCCC2)n1-c1ccc(F)cc1)c1ccc2c(c1)OCO2	0.537% (inactive)	–
CCCCNC(=O)Cn1c(SCc2cccc(Cl)c2)nc2ccncc21	13.2% (inactive)	–
CC(C)(C)Nc1nc(-c2ccccn2)nc2ccccc12	–	20.6 µM (active)
CCN1CCC2(CC1)N=C(c1ccc(F)cc1)C(=S)N2C(=O)c1ccc(C)cc1	–	16.4 µM (active)
O=C(NOCc1ccccc1)c1cccc([N+](=O)[O-])c1	5.07% (inactive)	–
Cc1ccc(-c2ccc(=O)n(Cc3ccc(F)cc3Cl)n2)cc1	-26% (inactive)	–
CCOc1ccccc1CNC(=O)c1ccc(-n2c(C)cc3c2CCC(C)C3)cc1 (configuration not stated)	9.8% (inactive)	–
COc1ccccc1NC(=O)C(=O)c1cc(C)n(-c2ccccc2F)c1C	23.5% (inactive)	–
CCN1CCC(N(Cc2ccc(F)cc2)C(=O)Nc2cc(C)ccc2C)CC1	0.308% (inactive)	–
Nn1c(SCC(=O)NC2CCCc3ccccc32)nnc1C1CC1 (configuration not stated)	-4.73% (inactive)	–
CCc1cc2c(-c3ccccc3)cc(=O)oc2c2c1OCN(Cc1ccc(C)cc1)C2	8.44% (inactive)	–
Cc1ccc(C(=O)NCCSc2c(C)[nH]c3ccccc23)cc1C	-4.57% [at 9.27 µM] (inactive)	–
O=C(O)C1CCCN(S(=O)(=O)c2cccc3cccnc23)C1 (configuration not stated)	-8.34% (inactive)	–

SMILES	activity change, negative = inhibition	Potency
CC(=O)Nc1ccc(S(=O)(=O)N2CCN(S(=O)(=O)c3cccs3)CC2)cc1	-12.1% (inactive)	–
COc1cc(O)c2c(=O)c3c(O)c(O)ccc3oc2c1OC	12.7% (inactive)	–
COc1ccc(C(=O)NCC(=O)N/N=C/c2ccc([N+](=O)[O-])s2)cc1OC	–	25.9 µM (active)
Cc1cccc(NC(=O)c2nnn(CC(=O)Nc3ccc(C(C)C)cc3)c2N)c1C	9.89% (inactive)	–
COc1ccc(C(=O)Oc2cc(/C=N/NS(=O)(=O)c3ccc(C)cc3)ccc2OC)cc1	–	16.4 µM (active)
COc1cccc2c(C)c(C(=O)O)[nH]c12	–	20.6 µM (active)
CCOC(=O)c1cnc(SCC(=O)NCc2ccco2)nc1N	-21.5% (inactive)	–
O=C(NN=Cc1ccccc1O)NN=Cc1ccccc1O	0.438% (inactive)	–
CCN(C(=O)c1sc2cc(OC)ccc2c1Cl)c1ccccc1	-27.9% (inactive)	–
Cc1oc2ncnc(N3CCCCC3)c2c1C(=O)N1CCN(c2cccc(Cl)c2)CC1	5.11% (inactive)	–
CCC1CCCCN1Cc1c(O)ccc2c(=O)c(Oc3ccccc3Cl)c(C(F)(F)F)oc12 (configuration not stated)	1.23% (inactive)	–
Cc1cccc(NC(=O)CN(c2ccc(C(C)C)cc2)S(=O)(=O)c2c(C)nn(C)c2C)c1C	-22.6% (inactive)	–
CC(Nc1nc(C(F)(F)F)nc2ccccc12)c1cccs1 (configuration not stated)	4.12% (inactive)	–
CC(=O)N1c2ccc(S(=O)(=O)N3CCC(C(=O)N4CCN(c5ccccc5)CC4)CC3)cc2CC1C (configuration not stated)	-2.49% (inactive)	–
COc1ccc(-c2nc(Cn3c(=O)cc(C)c4c(C)nn(-c5ccccc5)c43)c(C)o2)c(OC)c1	16.5% (inactive)	–
O=C(CN1C(=O)NC2(CCCCCCC2)C1=O)NCc1ccc(F)cc1	8.87% (inactive)	–
Cc1ccc(-n2ncc3c2CCCC3NC(=O)c2cnccn2)cc1C (configuration not stated)	–	20.6 µM (active)
COc1ccc(CCNC(=O)c2ccccc2-c2ccccc2C(=O)O)cc1OC	-2.44% (inactive)	–
Cn1nc(-c2ccccc2)c(CSc2cccc(Cl)c2)c1Cl	-17.6% (inactive)	–
COC(=O)CSc1nc2ccccc2c(=O)n1Cc1ccccc1	4.16% (inactive)	–
